PubChem BioAssay (Tox21)
Where “and” joins values, the source holds several entries; their conditions need not be identical. Identical values can stand only once. Inconclusive results are not listed. Some structures have more than one record in an assay (separate samples or runs), and their calls can disagree. Calls of active or inactive are those of the source. Unless noted, calls come from the whole dose curve; as a rule, active = well fitted curve in the direction sought with a large enough effect in the repeat runs; inconclusive = weak or mixed curves; inactive = no such curve, though single readings can be large; an effect the other way counts as inactive or inconclusive.

System: not listed separately
Test: qHTS assay to identify small molecule antagonists of the retinoid-related orphan receptor gamma (ROR-gamma) signaling pathway - cell viability counter screen (AID 1159520); note: nearly all actives have a fitted effect of over 50% in size; for activity, negative = cytotoxicity: % is set by controls: 0 for no effect and ±100 for the full control effect
Settings: Tet-on RORgamma CHO cells viability, ATP luminescence, 16 h; series mostly up to 92.4 µM
Method in brief: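 Cytotoxicity was read from cellular ATP (CellTiter-Glo luminescence) after 16 hr at 37 C with 1 uM doxycycline induction. The inducer was added 2 hr after compound transfer to Tet-on ROR gamma CHO cells.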
Potency is the fitted concentration of half-maximal effect.

SMILES	Potency	activity, negative = cytotoxicity
CSc1cnc(C)cn1	inactive	–
C=C(C)C(=O)OCC[N+](C)(C)C	inactive	–
Oc1ccc(C2(c3ccc(O)cc3)CC3CC2C2CCCC32)cc1 (stereo unspecified)	52.3 µM (active)	–
CC(NN)c1ccccc1 (stereo unspecified)	–	0.565% [at 19 µM] (inactive)
Clc1ccccc1C(c1ccccc1)(c1ccccc1)n1ccnc1	24.3 µM (active) and inactive	–
O=[N+]([O-])c1cc(Cl)c(Cl)c(Cl)c1Cl	inactive	–
CC1=C(C(=O)OC(C)C)C(c2cccc([N+](=O)[O-])c2)C(C(=O)OC2CN(C(c3ccccc3)c3ccccc3)C2)=C(N)N1 (stereo unspecified)	26.6 µM (active)	–
Nc1ccccc1O	inactive	–
CCCCCCCCCCCCCCCCCC[N+](C)(C)Cc1ccccc1	27.6 µM (active)	–
CC[C@@]1(O)C(=O)OCc2c1cc1n(c2=O)Cc2c-1nc1ccccc1c2/C=N/OC(C)(C)C	0.944 µM (active)	–
CCCCN(CCCC)C(=O)N(CCCC)CCCC	inactive	–

Molecular target: Nuclear receptor ROR-gamma (Homo sapiens) (UniProt P51449)
Test: qHTS assay to identify small molecule antagonists of the retinoid-related orphan receptor gamma (ROR-gamma) signaling pathway (AID 1159521; note: nearly all actives have a fitted effect of over 50% in size;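 for activity change, negative = inhibition: CHO cells with doxycycline inducible ROR-gamma driving an RORE luciferase reporter; top concentration of the series differs between compounds; % is set by controls: 0 for no effect and ±100 for the full control effect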)
Settings: Tet-on RORgamma CHO cells, RORE-luciferase, 16 h; series mostly up to 92.4 µM
Method in brief: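 RORγ antagonism is scored from reduced reporter luminescence in Tet-on CHO cells. Induction used 1 uM final doxycycline hyclate for 16 h at 37 C, following a 2 h compound exposure.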

SMILES	Potency	activity change, negative = inhibition
CSc1cnc(C)cn1	inactive	–
CC(C)(C)NC(=O)[C@@H]1C[C@@H]2CCCC[C@@H]2CN1C[C@@H](O)[C@H](Cc1ccccc1)NC(=O)[C@H](CC(N)=O)NC(=O)c1ccc2ccccc2n1	55.2 µM (active)	–
C=C(C)C(=O)OCC[N+](C)(C)C	inactive	–
Oc1ccc(C2(c3ccc(O)cc3)CC3CC2C2CCCC32)cc1 (stereo unspecified)	46.6 µM (active)	–
CC(NN)c1ccccc1 (stereo unspecified)	–	-0.108% [at 19 µM] (inactive)
O=C(Nc1cccc([N+](=O)[O-])c1)c1cc2ccccc2cc1O	4.33 µM (active)	–
[Cl][Au]([Cl])[Cl]	5.45 µM (active)	–
O=C1CCCCCN1SSN1CCCCCC1=O	24.3 µM (active)	–
Clc1ccccc1C(c1ccccc1)(c1ccccc1)n1ccnc1	2.73 µM (active) and 7.5 µM (active)	–
Nc1nc2ccccc2n1Cc1ccc(F)cc1	10.6 µM (active)	–
CCCCCCCC/C=C\CCCCCCCCOCCO	20 µM (active)	–
O=[N+]([O-])c1cc(Cl)c(Cl)c(Cl)c1Cl	inactive	–
CCCCCCCCCCCC(=O)NCCCN(C)C	30.6 µM (active)	–
CC1=C(C(=O)OC(C)C)C(c2cccc([N+](=O)[O-])c2)C(C(=O)OC2CN(C(c3ccccc3)c3ccccc3)C2)=C(N)N1 (stereo unspecified)	21.1 µM (active)	–
Nc1ccccc1O	inactive	–
Fc1ccc(C(c2ccc(F)cc2)N2CCN(C/C=C/c3ccccc3)CC2)cc1	23.7 µM (active)	–
Oc1c(Cl)cc(Cl)c2cccnc12	11.9 µM (active)	–
O=c1c(-c2ccccc2)c1-c1ccccc1	18.8 µM (active)	–
CCCCCCCCCCCCCCCCCC[N+](C)(C)Cc1ccccc1	15.5 µM (active)	–
CCCCN(CCCC)c1ccc(C(=O)c2ccccc2C(=O)O)c(O)c1	inactive	–
CC[C@@]1(O)C(=O)OCc2c1cc1n(c2=O)Cc2c-1nc1ccccc1c2/C=N/OC(C)(C)C	15 µM (active)	–
CCCCN(CCCC)C(=O)N(CCCC)CCCC	inactive	–

System: not listed separately
Test: qHTS assay to identify small molecule agonists of the AP-1 signaling pathway - cell viability counter screen (AID 1159525; calls by dose curve; note: nearly all actives have a fitted effect of over 55% in size)
Settings: ME-180 AP-1-bla cells viability, ATP luminescence, 5 h; series mostly up to 76.8 µM
Method in brief: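 Intracellular ATP by Cell Titer Glo luminescence (30 min, RT) in the same ME-180 AP-1-bla wells after the 5 h compound exposure at 37 °C. Normalised to tetra n-octyl ammonium bromide and DMSO controls.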

SMILES	Potency	viability change, negative = cytotoxic
CSc1cnc(C)cn1	inactive	–
CCCCCCCCOC(=O)c1ccc(O)cc1	54.8 µM (active)	–
C=C(C)C(=O)OCC[N+](C)(C)C	inactive	–
CCN(CC)CCNC(=O)c1c(C)[nH]c(/C=C2\C(=O)Nc3ccc(F)cc32)c1C	inactive	–
Oc1ccc(C2(c3ccc(O)cc3)CC3CC2C2CCCC32)cc1 (stereo unspecified)	41.9 µM (active)	–
CC(NN)c1ccccc1 (stereo unspecified)	–	4.35% [at 15.8 µM] (inactive)
CCCCCCCCCOC(=O)c1ccc(O)cc1	38.3 µM (active)	–
c1cc(C(c2ccc(OCC3CO3)cc2)c2ccc(OCC3CO3)cc2)ccc1OCC1CO1 (stereo unspecified)	inactive	–
Clc1ccccc1C(c1ccccc1)(c1ccccc1)n1ccnc1	21.9 µM (active) and inactive	–
CN1CCN(CCC(=O)N2c3ccccc3Sc3ccc(C(F)(F)F)cc32)CC1	inactive	–
O=[N+]([O-])c1cc(Cl)c(Cl)c(Cl)c1Cl	inactive	–
CC1=C(C(=O)OC(C)C)C(c2cccc([N+](=O)[O-])c2)C(C(=O)OC2CN(C(c3ccccc3)c3ccccc3)C2)=C(N)N1 (stereo unspecified)	15.1 µM (active)	–
Nc1ccccc1O	15.3 µM (active)	–
CC(C)(C)C1CCC(CC2=C(O)c3ccccc3C(=O)C2=O)CC1 (stereo unspecified)	inactive	–
N/C(=N\N=C\c1ccc(Cl)cc1)N/N=C/c1ccc(Cl)cc1	13.4 µM (active)	–
CCCCCCCCCCCCCCCCCC[N+](C)(C)Cc1ccccc1	39.3 µM (active)	–
CCC(Cl)C(Cl)C(Cl)CC(Cl)C(Cl)C(C)Cl (stereo unspecified)	inactive	–
CC[C@@]1(O)C(=O)OCc2c1cc1n(c2=O)Cc2c-1nc1ccccc1c2/C=N/OC(C)(C)C	inactive	–
O=C1CCCc2c1cc1ccc3cccc4ccc2c1c34	inactive	–
CCCCN(CCCC)C(=O)N(CCCC)CCCC	inactive	–

System: not listed separately
Test: qHTS assay to identify small molecule agonists of the AP-1 signaling pathway (AID 1159526; calls by dose curve; for activation: % is set by controls: 0 for no effect and ±100 for the full control effect)
Settings: ME-180 (cervical carcinoma) AP-1-bla reporter, beta-lactamase FRET ratio, 5 h; series mostly up to 76.8 µM

SMILES	Potency	activation
CSc1cnc(C)cn1	inactive	–
CCN(CC)CCNC(=O)c1c(C)[nH]c(/C=C2\C(=O)Nc3ccc(F)cc32)c1C	inactive	–
CC(NN)c1ccccc1 (stereo unspecified)	–	-4.49% [at 15.8 µM] (inactive)
ON=C1CCCC1	inactive	–
Fc1ccc(C(c2ccc(F)cc2)N2CCN(C/C=C/c3ccccc3)CC2)cc1	inactive	–
CCC(Cl)C(Cl)C(Cl)CC(Cl)C(Cl)C(C)Cl (stereo unspecified)	inactive	–
CCCCN(CCCC)c1ccc(C(=O)c2ccccc2C(=O)O)c(O)c1	inactive	–
O=C1CCCc2c1cc1ccc3cccc4ccc2c1c34	22.2 µM (active)	–
